Source: PubChem BioAssay (NCATS)
Values joined by “and” are separate entries in the source; they are usually repeats but may differ in a detail not shown here. Equal values may be shown once. Results filed as inconclusive are left out. Active and inactive are the calls of the source. Calls come from the whole dose curve; as a rule, active = well fitted curve in the direction sought with a large enough effect; inconclusive = small, poorly fitted or top-dose-only effect, or another doubt; inactive = no such curve, though single readings can be large; an effect the other way counts as inactive or inconclusive.

Legend:
[1] = tested on: CRL-7250; test: Cytotoxic Profiling of Annotated Libraries Using Quantitative High-Throughput Screening (AID 1296008); settings: Five cell lines viability, CellTiter-Glo ATP luminescence, 48-72 h; max response: hits give low values; note: nearly all actives have a fitted effect of over 60% in size; for max response: % is set by controls: 0 for no effect and ±100 for the full control effect
Procedure, shortened: (§1)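 Compounds were pin-transferred onto cells and incubated 48 or 72 hr at 37 degree Celsius, 95% humidity. CellTiter-Glo was added, plates sat 10 min at room temperature, then ATP-coupled luminescence was imaged as the viability read-out.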

[2] = tested on: HaCat; test: as above; settings: Five cell lines viability, CellTiter-Glo ATP luminescence, 48-72 h; max response: hits give low values
Procedure, shortened: as §1

[3] = tested on: KB-3-1; test: as above; settings: Five cell lines viability, CellTiter-Glo ATP luminescence, 48-72 h; max response: hits give low values
Procedure, shortened: as §1

[4] = tested on: NIH3T3; test: as above; settings: Five cell lines viability, CellTiter-Glo ATP luminescence, 48-72 h; max response: hits give low values
Procedure, shortened: as §1

[5] = tested on: MCC-13; test: qHTS assay to identify novel small-molecules to repurpose for Merkel cell carcinoma treatment (AID 1296009); settings: MCC and control cell lines, CellTiter-Glo viability, 72 h; series mostly up to 46 µM; note: nearly all actives have a fitted effect of over 60% in size
Procedure, shortened: (§2)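 Viability readout: ATP luminescence (CellTiter-Glo) after 72 hr drug exposure at 37 degree celsius. Dose-response format was 8 points for NPC and 11 points for MIPE; data normalized to in-plate controls.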

[6] = tested on: MKL-1; test: as above; settings: MCC and control cell lines, CellTiter-Glo viability, 72 h; series mostly up to 46 µM
Procedure, shortened: as §2

[7] = tested on: NIH3T3; test: as above; settings: MCC and control cell lines, CellTiter-Glo viability, 72 h; at 44.8 µM (top of the series) unless noted
Procedure, shortened: as §2

[8] = tested on: UISO; test: as above; settings: MCC and control cell lines, CellTiter-Glo viability, 72 h; series mostly up to 46 µM
Procedure, shortened: as §2

[9] = tested on: C33A; test: Primary qHTS to identify gynecologic anti-cancer compounds using libraries of approved drugs and bioactive compounds (AID 1345084); settings: Gynecologic cancer cell panel viability, ATPlite luminescence, 48 h; series mostly up to 57.5 µM; note: nearly all actives have a fitted effect of over 55% in size
Procedure, shortened: (§3)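 Cells, 1,000 per well, were allowed to settle for 16 h at 37 C before compound addition. Five concentrations were tested for 48 h, and viability was read by ATPlite luminescence after 15 min at room temperature.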

[10] = tested on: CRL-7250; test: qHTS assay to identify novel small-molecules to repurpose for Merkel cell carcinoma treatment (AID 1296009); settings: MCC and control cell lines, CellTiter-Glo viability, 72 h; at 44.8 µM (top of the series) unless noted; note: nearly all actives have a fitted effect of over 60% in size
Procedure, shortened: as §2

[11] = tested on: HACAT; test: as above; settings: MCC and control cell lines, CellTiter-Glo viability, 72 h; at 44.8 µM (top of the series) unless noted
Procedure, shortened: as §2

[12] = tested on: WaGa; test: as above; settings: MCC and control cell lines, CellTiter-Glo viability, 72 h; series mostly up to 46 µM
Procedure, shortened: as §2

[13] = tested on: HEK293; test: Cytotoxic Profiling of Annotated Libraries Using Quantitative High-Throughput Screening (AID 1296008); settings: Five cell lines viability, CellTiter-Glo ATP luminescence, 48-72 h; max response: hits give low values; note: nearly all actives have a fitted effect of over 60% in size; for max response: % is set by controls: 0 for no effect and ±100 for the full control effect
Procedure, shortened: as §1

[14] = tested on: TAB113; test: qHTS profiling for inhibitors of Plasmodium falciparum proliferation (AID 504749); note: nearly all actives have a fitted effect of over 60% in size; settings: P. falciparum in erythrocytes, SYBR Green DNA, 72 h; series mostly up to 28.7 µM
Procedure, shortened: (§4)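 Quantitative HTS: compounds pinned into medium, infected erythrocytes added (0.3% parasitemia, 2.5% hematocrit), 72 h culture at 37 C under 5% CO2. Saponin/Triton lysis with SYBR Green I, overnight RT, then fluorescence read.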

[15] = tested on: TAB165; test: as above; settings: P. falciparum in erythrocytes, SYBR Green DNA, 72 h; series mostly up to 28.7 µM
Procedure, shortened: as §4

[16] = tested on: W2; test: as above; settings: P. falciparum in erythrocytes, SYBR Green DNA, 72 h; series mostly up to 28.7 µM
Procedure, shortened: as §4

[17] = tested on: MKL-2; test: qHTS assay to identify novel small-molecules to repurpose for Merkel cell carcinoma treatment (AID 1296009); settings: MCC and control cell lines, CellTiter-Glo viability, 72 h; series mostly up to 46 µM; note: nearly all actives have a fitted effect of over 60% in size
Procedure, shortened: as §2

[18] = tested on: HEK293T; test: as above; settings: MCC and control cell lines, CellTiter-Glo viability, 72 h; at 44.8 µM (top of the series) unless noted
Procedure, shortened: as §2

[19] = tested on: MCC-26; test: as above; settings: MCC and control cell lines, CellTiter-Glo viability, 72 h; series mostly up to 46 µM
Procedure, shortened: as §2

[20] = tested on: CAOV3; test: Primary qHTS to identify gynecologic anti-cancer compounds using libraries of approved drugs and bioactive compounds (AID 1345084); settings: Gynecologic cancer cell panel viability, ATPlite luminescence, 48 h; series mostly up to 57.5 µM; note: nearly all actives have a fitted effect of over 55% in size
Procedure, shortened: as §3
Potency is the fitted concentration of half-maximal effect.

CN1CCN(c2ccc([N+](=O)[O-])c3no[n+]([O-])c23)CC1
inactive: max response [1] 3.76% and -14.8% | max response [2] 4.94% and 1.91% | outcome [3] | max response [4] 0.637% | outcome [4] | Potency [5] | Potency [6] | outcome [7] | Potency [8] | Potency [9]

COc1ccc2c(c1)CN(C)CC2c1ccc(Cl)c(Cl)c1 (stereo not given)
inactive: outcome [1] | outcome [2] | outcome [3] | max response [4] -1.98% | outcome [10] | outcome [11] | Potency [5] | Potency [6] | Potency [8] | Potency [12]

C/C=C(/C)C(=O)O[C@H]1C(C)=C2[C@H]([C@@H]1OC(=O)CCCCCCC)[C@@](C)(OC(C)=O)C[C@H](OC(=O)CCC)[C@@]1(O)[C@H]2OC(=O)[C@@]1(C)O
active: Potency [1] 41.1 nM | Potency [13] 29.1 nM | Potency [3] 46.1 nM | Potency [4] 51.7 nM | Potency [9] 20000 nM

CCCCCCCCCC(CC)c1ccc(S(=O)(=O)O)cc1 (stereo not given)
inactive: Potency [14] | Potency [15] | Potency [16] | max response [1] -1.12% | outcome [2] | max response [3] -1.21% and -21.2% | max response [4] -1.31% | outcome [11] inactive [at 92 µM] | Potency [5] | Potency [6] | Potency [17] | Potency [8] | Potency [12] | Potency [9]

NC1CC1c1ccccc1 (stereo not given)
inactive: max response [1] -3.17% | max response [2] -2.49% | max response [3] 5.36% | max response [4] -3.94% | outcome [18] | Potency [5] | Potency [6] | Potency [17] | Potency [8] | Potency [12]

c1cc2c(cc1[C@H]1OC[C@H]3[C@H]1CO[C@H]3c1ccc3c(c1)OCO3)OCO2
inactive: max response [1] -11.7% | outcome [2] | max response [3] 6.13% | outcome [4] | outcome [11] | outcome [18] | Potency [5] | Potency [19] | Potency [6] | Potency [17] | outcome [7] | Potency [8] | Potency [12]

CCN1C[C@]2(OC(=O)c3ccccc3NC(C)=O)CC[C@H](OC)[C@@]34[C@H]5CC6[C@@H](OC)C[C@](O)(C(C[C@@H]23)[C@@H]14)[C@@]5(O)[C@@H]6OC
inactive: outcome [1] | outcome [2] | outcome [3] | outcome [4] | outcome [10] | outcome [11] | Potency [5] | Potency [19] | Potency [6] | Potency [17] | outcome [7] | Potency [8] | Potency [12]

CCC(=O)OC1CCC2C3CCC4=CC(=O)CC[C@@]4(C)C3CC[C@]12C (stereo not given in full)
inactive: max response [1] -4.7% | outcome [2] | outcome [3] | max response [4] 4.81% | outcome [11] | outcome [18] | Potency [5] | Potency [6] | Potency [17] | Potency [8] | Potency [12]

CC(=O)OCC1=C(C(=O)O)N2C(=O)[C@@H](N)[C@@H]2SC1
inactive: Potency [16] | outcome [1] | max response [2] -5.82% | max response [3] 0.594% | max response [4] -7.48% | outcome [10] | Potency [5] | Potency [6] | Potency [17] | Potency [8] | Potency [12]

CC1=NN=C(c2ccc(N)cc2)c2cc3c(cc2C1)OCO3
inactive: outcome [1] | max response [2] -15.7% | outcome [3] | outcome [4] | outcome [10] | Potency [5] | Potency [19] | Potency [6] | Potency [17] | outcome [7] | Potency [8] | Potency [12]

O=C(O)C(Cl)Cl
inactive: Potency [14] | Potency [15] | Potency [16] | outcome [1] | outcome [2] | max response [3] -7.1% and -3.84% | max response [4] -3.68% | outcome [10] | outcome [11] | outcome [18] | Potency [5] | Potency [19] | Potency [6] | Potency [17] | Potency [8] | Potency [12] | Potency [9] | Potency [20]

CN[C@@H](C)[C@H](O)c1ccccc1
inactive: max response [1] -24.6% | max response [2] 1.69% | max response [3] -0.943% | max response [4] -5.73% | outcome [18] | Potency [5] | Potency [19] | Potency [6] | Potency [17] | Potency [8] | Potency [12] | Potency [9] | Potency [20]

CC(O)=C(C#N)C(=O)Nc1cc(Br)ccc1Br
inactive: max response [1] 1.28% | max response [13] -1.81% | outcome [3] | max response [4] -15.7% | Potency [5] | Potency [19] | Potency [6] | Potency [8] | Potency [12]

CC(=O)[O][Hg][c]1ccccc1
active: Potency [14] 7080 nM | Potency [15] 4470 nM | Potency [16] 4780 nM | Potency [1] 4220 nM | Potency [13] 376 nM | Potency [3] 1640 nM | Potency [5] 1060 nM | Potency [17] 106 nM | Potency [8] 841 nM | Potency [12] 473 nM | Potency [9] 5620 nM
